Measured values: PubChem BioAssay (NCI)
This is part of a sample that, as a whole, favours compounds with a hit. Of some 83,000 tested, about 20% had one in any assay.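 96-well plates, one dose, 48 hours. Percent growth reported; active if below 10.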 Calls of active or inactive are those of the source.

Each compound was assayed on MDA-MB-468 breast (assay: NCI-60 one-dose screen, 48 h (100 = growth as untreated, 0 = no growth, -100 = all killed)). Details: 10 µM.

Structure (SMILES)	growth
CCOc1ccc(Nc2nc3ccccc3nc2Nc2ccc(OCC)cc2)cc1	25.4% (inactive)
O=c1cc(-c2ccccc2)oc2cc(OCCCCNCc3ccccc3)cc(O)c12	-28.2% (active)
Cc1ccc(C(C)C)cc1NC(=O)c1ccccc1N(C)C	71.9% (inactive)
CCCCSc1nc(Nc2ccc(/C(C)=N/NC(N)=S)cc2)c(C#N)c(-c2ccc(F)cc2)n1	-1.25% (active)
O=C(c1ccc(Cl)cc1)C1[C@H](c2ccccc2Br)[C@@H](c2ccccc2)NC12C(=O)Nc1ccccc12 (stereo not given in full)	-45.9% (active)
[2H]C([2H])([2H])Oc1ccc2ncc(C#Cc3cncc(C(=O)Nc4ccc(CN5CCN(C)CC5)c(C(F)(F)F)c4)c3)n2n1	-90.3% (active)
O=C1Nc2cc(Cl)ccc2/C1=C/c1ccc(OCc2ccc(Br)cc2F)cc1	-70.1% (active)
CCCCCCCCCCCCCCCCCCCC(=O)NCCc1c[nH]c2ccc(OC(=O)CCCC(=O)OCCOOCCOOCCOOCCOOCCOOCCOOCCOOCCOOCCOOCCOOCCOOCCOC)cc12	85.6% (inactive)
C[C@H]1[C@H](C)CC[C@]2(COC(=O)CCC(=O)NCC#CCN3CCNCC3)CC[C@]3(C)C(=CC[C@@H]4[C@@]5(C)CCCNC(C)(C)[C@@H]5CC[C@]43C)[C@H]12	17.9% (inactive)
COc1ccc2nc(Cl)c(-c3cc(-c4ccccc4)nc(N)n3)cc2c1	14.9% (inactive)
COc1ccc(CN2[C@H](C(=O)NCCCCCCC(=O)NO)Cc3c([nH]c4ccccc34)[C@H]2C2CC2)cc1	4.06% (active)
CN1CCN(c2ccc(Nc3nc(NCCCNC(=O)c4ccccc4)c4sccc4n3)cc2)CC1	68.4% (inactive)
COc1ccc(N(C)c2cc(C#N)nc3ccccc23)cc1N	3.98% (active)
COc1ccc(C(C)=C(c2ccc(OCCCN(C)C)cc2)c2ccc(OCCCN(C)C)cc2)cc1	-88% (active)
CC1(c2ccccc2)NC(=O)N(CC(=O)Nc2ccc(C(=O)/C=C/c3ccc(Cl)cc3)cc2)C1=O (stereo not given)	-9.47% (active)
NC(=Nc1ccc(OCCCCCCCCn2ccnn2)cc1)c1ccccc1	24% (inactive)
COC[C@@H](CC(C)C)N=C1N/C(=C\c2ccc3ncsc3c2)C(=O)N1C	-5.24% (active)
O=C(CSc1ccc(-c2ccc(Cl)cc2)nn1)Nc1ccc(Cl)c(C(F)(F)F)c1	16.5% (inactive)

Structure (SMILES)	growth
Cc1ccc(NC(=O)NCn2c(=O)[nH]c3ccccc3c2=O)cc1	84.1% (inactive)
Cc1cc(C)cc(Oc2cccc(-c3c(C)nnn3C3CCN(CCN(C)C)CC3)n2)c1	-20.2% (active)
CC(=O)NCC1=C(C)C=C2C(=O)[C@](C)(O)C3(CC3)C(C)=C21	-79.7% (active)
O=C(Nc1ccc(OCC(=O)c2ccccc2)cc1)Nc1ccc(Cl)c(C(F)(F)F)c1	-5.5% (active)
CCOC(=O)c1c(CSc2ccccc2)n(C)c2cc(CN(C)C)c(O)c(CN(C)C)c12	-4.94% (active)
Cc1ccc(-c2cc(-c3cc4ccccc4nc3Cl)[nH]c(=O)n2)cc1	-7.37% (active)
COc1ccc([C@H]2C(C(=O)c3ccc(Cl)cc3)C3(N[C@@H]2c2ccccc2)C(=O)Nc2ccc(Br)cc23)cc1 (stereo not given in full)	-7.76% (active)
O=C(CS(=O)(=O)c1oc(-c2ccc(Cl)cc2)nc1S(=O)(=O)c1ccc(Cl)cc1)N1CCOCC1	-4.97% (active)
COc1ccc(C=CC(=O)c2ccc(-n3c(C)nc4c(cnn4-c4ccccc4)c3=O)cc2)cc1	11.3% (inactive)
O=C1Nc2ccc(Cl)cc2/C1=C/c1cccc(OCc2ccccc2)c1	-10.2% (active)
CN(C)c1ccc(/C=C/C(=O)c2ccc(NC(=O)CN3C(=O)NC(C)(c4ccccc4)C3=O)cc2)cc1 (stereo not given)	7.04% (active)
COc1cccc(C(N)=Nc2ccc(OCCCCCCn3cncn3)cc2)c1	17.5% (inactive)
CN1CCN(Cc2ccc(C(=O)Nc3cccc(Nc4ccc5cc(O)ccc5n4)c3)cc2C(F)(F)F)CC1	-89.4% (active)
Nc1nnc(-c2c[nH]c3ccc(F)cc23)c(-c2c[nH]c3ncccc23)n1	54.1% (inactive)
C/C(=C\CC/C=C(\C)CC/C=C(\C)CC[C@@H](O)C(C)(C)O)CC/C=C(\C)CC[C@@H](O)C(C)(C)O	0.844% (active)
CN1CCN(c2ccc(Nc3nc(NCCCNC(=O)c4ccc(F)cc4)c4sccc4n3)cc2)CC1	59.1% (inactive)
C#Cc1ccc(S(=O)(=O)Nc2cccc(-c3csc(NC(C)=O)n3)c2)cc1	37.9% (inactive)
